Assay outcomes (PubChem)
CHOP inh: CHOP inhibition in unfolded protein response | CHO-K1 CHOP-promoter luciferase, tunicamycin-induced, 15-18 h | inhibition, % at 10 µM | hit rate 3.8% among 220,000 | AID 2732;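 active = compounds that reduced the stress-induced luciferase reporter signal by more than about 70% of percent inhibition, limit read from the data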
L major viab: inhibitors of Leishmania major promastigote growth | hit rate 9% among 200,000 | Leishmania major promastigotes, resazurin fluorescence viability | inhibition, % at 10 µM; in the data active = inhibition above about 50%;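 note: promastigotes grown with compound for 44 hours at 28 °C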
Arbovirus anti: antivirals against arbovirus infection. arbovirus infection cell-based antiviral screen. inhibition, % at 10 µM. hit rate 0.37% among 200,000; in the data active = inhibition above about 30%
WT yeast gro inh: growth inhibition of WT yeast, mitochondrial fusion screen; AID 1362; inhibition, % at 10 µM; mitochondrial fusion phenotypic screen, WT strain; hit rate 2.1% among 190,000; in the data active = inhibition above about 58%; tested in S. cerevisiae
A number is an active result; 0 = inactive; - = not tested or not shown. Most compounds without a hit are left out; they make up all but 12% or so of the library.

SMILES | CHOP inh | L major viab | Arbovirus anti | WT yeast gro inh
CC[C@H](C)[C@H](NC(N)=O)C(=O)NCCc1ccc(Cl)cc1Cl | 0 | 0 | 0 | 0
C=CCSc1nc(N)c(C(=O)Nc2ccccc2OC)cc1C(=O)Nc1ccccc1 | 0 | 0 | 0 | 0
COc1ccc(C(=O)NCC(=O)N/N=C(\C)c2ccco2)cc1OC | 0 | - | - | -
COP1(=O)C=C[C@H](N(Cc2ccccc2)S(=O)(=O)c2ccccc2[N+](=O)[O-])[C@@H](C)O1 (some centres undefined) | 0 | - | - | -
Cc1c(N(C(=O)c2ccccn2)C2(C(=O)NC3CCCC3)CCCCC2)c(=O)n(-c2ccccc2)n1C | 0 | 0 | 0 | 0
CC1(C)C2CCC1(C)C(OC(=O)CC(=O)O)C2 (centres undefined) | 0 | 0 | 0 | 64
O=C(Nc1cccnc1)c1sc2cccc(F)c2c1Cl | 0 | 0 | 0 | 0
O=C(c1ccccc1)c1ccc2nc(-c3ccc(NC(=O)c4ccccc4Br)cc3)[nH]c2c1 | 0 | 97 | 0 | 0
O=C(Nc1ccc(-n2ccc(C(F)(F)F)n2)cc1)Nc1cccc(Cl)c1 | 0 | - | - | -
CCOCCCn1c(=N)c(C(=O)NCCN2CCOCC2)cc2c(=O)n3cccc(C)c3nc21 | 0 | 61.0 | 0 | 0
Cc1cccc(CN2CCN(CC(=O)NCCCN3CCCC3=O)C2=O)c1 | 0 | 0 | 0 | 0
CCOc1ccccc1-n1c(SCC(=O)Nc2ccc(CC)cc2)nc2n[nH]c(C)c2c1=N | 96 | 0 | 0 | 0
O=C(N/N=C/c1cccc(O)c1)c1ccc(COc2ccccc2Br)cc1 | 0 | 0 | 0 | 80
CC(/C=N/n1c(-c2ccc(Cl)cc2)n[nH]c1=S)=C\c1ccco1 | 95 | 0 | 0 | 72
COc1ccccc1-c1nn2c(-c3ccco3)nnc2s1 | 0 | 67 | 0 | 0
O=C(N/N=C/c1ccc([N+](=O)[O-])o1)C1CC1 | 0 | 99.9 | 0 | 0
Oc1c(C(c2cccs2)N2CCN(c3ccccc3)CC2)ccc2cccnc12 (centres undefined) | 99 | 84 | 0 | 0
Cc1cc(Br)cc2c(C(=O)Nc3c(C)n(C)n(-c4ccccc4)c3=O)cc(-c3cccs3)nc12 | 0 | 69 | 0 | 0
O=C(Nc1ccc(OC(F)(F)F)cc1)c1ccc(S(=O)(=O)N2CCOCC2)o1 | 0 | - | - | -
CCN(CC)c1ccc(N=Cc2c(C)[nH]c3ccccc23)cc1 | 97 | 0 | 0 | 0
CCC(=O)N1CCN(c2nc(-c3ccccc3)c3c(c2C#N)CCCC3)CC1 | 73 | 76 | 0 | 0
C/C(=N\Nc1ccc(Cl)c(C(=O)O)c1)c1ccccn1 | 0 | - | - | -
COC(=O)/C(=C\c1ccc([N+](=O)[O-])o1)NC(=O)c1ccccc1 | 0 | 95.0 | 0 | 0
O=C(NCc1cccnc1)c1cc(Sc2cccc(Cl)c2)nc2ccccc12 | 0 | 68 | 0 | 0
CCN(Cc1cc(=O)n2ccsc2n1)Cc1nc2ccccc2c(=O)[nH]1 | 0 | 0 | 0 | 0
SMILES | CHOP inh | L major viab | Arbovirus anti | WT yeast gro inh
O=C(COC(=O)c1c(Cl)ccc(Cl)c1Cl)NC(=O)NCc1ccccc1 | 84 | 79 | 0 | 0
COCCCn1c(SCc2ccccc2)nc2cc(OC)c(OC)cc2c1=N | 0 | 64.2 | 0 | 0
C/C(=N\NC(=O)c1cccc(Br)c1)c1cccc(NC(=O)c2ccc(C)o2)c1 | 0 | 56 | 0 | 0
O=S(=O)(c1ccc(Cl)cc1)N1CCN(C(=S)Nc2ccc(F)c(Cl)c2)CC1 | 77.6 | 0 | 0 | 0
Cc1nonc1C(=O)N/N=C/c1ccc(O)cc1O | 0 | 97.8 | 0 | 0
O=C(NNc1cc(N2CCOCC2)nc(N2CCOCC2)n1)c1ccc(Cl)c(Cl)c1 | 0 | 0 | 0 | 0
CCOc1ccccc1Nc1nnc(SC(C)C(=O)Nc2nc(-c3ccccc3)cs2)s1 (centres undefined) | 0 | 0 | 0 | 0
CN=C(C)/C(C(=O)OC)=C(/O)c1c(F)cccc1F | 0 | - | - | -
O=S(=O)(c1ccccc1F)N(Cc1ccco1)Cc1nnc(-c2ccccc2Br)o1 | 0 | 65.1 | 0 | 0
CC(NC(=O)c1ccc2c(c1)OCCO2)c1ccc(S(N)(=O)=O)cc1 (centres undefined) | 0 | 0 | 0 | 0
Cc1ccc(/C=C/c2ccc(=O)n(Cc3ccccc3Cl)n2)cc1 | 0 | 0 | 0 | 62
CCn1nc(C)c([N+](=O)[O-])c1C(=O)NNC(=O)c1ccccc1Cl | 0 | - | - | -
CCCC(=O)Nc1ccc(-c2nc3cc(C)c(C)cc3o2)cc1 | 95 | 0 | 0 | 0
CC(C)C(=O)Nc1nc2cc3c(cc2s1)OCO3 | 0 | 0 | 0 | 0
